Experimental data taken from the supplement of paper PMC12067093, “Discovery and optimisation of a covalent ligand for TRIM25 and its application to targeted protein ubiquitination” (Chemical Science, 2025).
Targets with the largest changes are over-represented here; the source holds about 21,000 in all.

compound: CC1Cc2ccccc2N1C(=O)C1CCCN(C1)C(=O)CCl (mixture of isomers) [TRIM25 ligand 11 (diastereomer mixture)]; test: probe-labelled cysteine peptide fold change vs DMSO (competition) (log2 fold change); higher = less target engagement (more negative = stronger competition); details: 10 µM; THP-1; incubation time: 4 h
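Note: competitive chemoproteomic profiling in live THP-1 cells with an iodoacetamide desthiobiotin (IA-DTB) probe, comparing probe-labelled peptide intensities in compound-treated cells against DMSO-treated controls.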

Sequence of UniProt Q01085 (Q01085 whole entry, looked up): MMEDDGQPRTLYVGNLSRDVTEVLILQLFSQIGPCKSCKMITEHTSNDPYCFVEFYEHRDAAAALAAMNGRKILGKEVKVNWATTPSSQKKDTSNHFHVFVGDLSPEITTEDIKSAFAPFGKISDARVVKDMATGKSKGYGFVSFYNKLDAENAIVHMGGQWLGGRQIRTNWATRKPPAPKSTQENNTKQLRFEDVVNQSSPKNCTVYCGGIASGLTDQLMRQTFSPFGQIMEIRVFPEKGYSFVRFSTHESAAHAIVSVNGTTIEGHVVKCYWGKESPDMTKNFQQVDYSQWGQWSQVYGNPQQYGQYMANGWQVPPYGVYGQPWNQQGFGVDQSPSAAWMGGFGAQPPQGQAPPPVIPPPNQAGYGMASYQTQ
Sequence of UniProt Q8N1F8 (Q8N1F8 whole entry, looked up): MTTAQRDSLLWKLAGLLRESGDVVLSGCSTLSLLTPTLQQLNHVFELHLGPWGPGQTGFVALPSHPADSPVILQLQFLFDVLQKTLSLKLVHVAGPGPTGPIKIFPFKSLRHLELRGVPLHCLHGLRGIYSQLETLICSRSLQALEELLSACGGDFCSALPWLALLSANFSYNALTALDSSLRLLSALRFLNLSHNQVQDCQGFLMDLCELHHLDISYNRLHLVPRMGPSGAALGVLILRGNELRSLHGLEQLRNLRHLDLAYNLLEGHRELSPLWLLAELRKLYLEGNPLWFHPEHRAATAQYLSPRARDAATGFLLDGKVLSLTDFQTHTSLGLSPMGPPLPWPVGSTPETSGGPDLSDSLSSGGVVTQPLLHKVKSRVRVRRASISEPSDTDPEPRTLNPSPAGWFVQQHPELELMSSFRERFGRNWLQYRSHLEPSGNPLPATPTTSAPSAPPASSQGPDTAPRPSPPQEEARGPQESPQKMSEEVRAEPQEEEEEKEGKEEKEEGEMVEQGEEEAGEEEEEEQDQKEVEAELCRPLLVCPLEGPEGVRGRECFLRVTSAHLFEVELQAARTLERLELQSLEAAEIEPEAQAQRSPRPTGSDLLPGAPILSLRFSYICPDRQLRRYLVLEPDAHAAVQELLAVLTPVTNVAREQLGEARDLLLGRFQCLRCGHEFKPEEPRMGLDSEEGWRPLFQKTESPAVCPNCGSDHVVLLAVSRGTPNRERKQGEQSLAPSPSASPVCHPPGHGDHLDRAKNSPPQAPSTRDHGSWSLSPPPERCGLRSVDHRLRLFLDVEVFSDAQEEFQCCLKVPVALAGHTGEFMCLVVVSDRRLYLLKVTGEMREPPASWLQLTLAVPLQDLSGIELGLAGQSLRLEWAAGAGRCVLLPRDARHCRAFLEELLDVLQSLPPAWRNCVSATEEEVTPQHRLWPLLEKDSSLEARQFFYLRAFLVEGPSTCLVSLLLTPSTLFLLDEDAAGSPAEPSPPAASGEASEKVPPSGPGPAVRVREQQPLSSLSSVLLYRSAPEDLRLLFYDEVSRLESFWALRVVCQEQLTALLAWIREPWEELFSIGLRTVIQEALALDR
Sequence of UniProt Q8NHU6 (Q8NHU6 whole entry, looked up): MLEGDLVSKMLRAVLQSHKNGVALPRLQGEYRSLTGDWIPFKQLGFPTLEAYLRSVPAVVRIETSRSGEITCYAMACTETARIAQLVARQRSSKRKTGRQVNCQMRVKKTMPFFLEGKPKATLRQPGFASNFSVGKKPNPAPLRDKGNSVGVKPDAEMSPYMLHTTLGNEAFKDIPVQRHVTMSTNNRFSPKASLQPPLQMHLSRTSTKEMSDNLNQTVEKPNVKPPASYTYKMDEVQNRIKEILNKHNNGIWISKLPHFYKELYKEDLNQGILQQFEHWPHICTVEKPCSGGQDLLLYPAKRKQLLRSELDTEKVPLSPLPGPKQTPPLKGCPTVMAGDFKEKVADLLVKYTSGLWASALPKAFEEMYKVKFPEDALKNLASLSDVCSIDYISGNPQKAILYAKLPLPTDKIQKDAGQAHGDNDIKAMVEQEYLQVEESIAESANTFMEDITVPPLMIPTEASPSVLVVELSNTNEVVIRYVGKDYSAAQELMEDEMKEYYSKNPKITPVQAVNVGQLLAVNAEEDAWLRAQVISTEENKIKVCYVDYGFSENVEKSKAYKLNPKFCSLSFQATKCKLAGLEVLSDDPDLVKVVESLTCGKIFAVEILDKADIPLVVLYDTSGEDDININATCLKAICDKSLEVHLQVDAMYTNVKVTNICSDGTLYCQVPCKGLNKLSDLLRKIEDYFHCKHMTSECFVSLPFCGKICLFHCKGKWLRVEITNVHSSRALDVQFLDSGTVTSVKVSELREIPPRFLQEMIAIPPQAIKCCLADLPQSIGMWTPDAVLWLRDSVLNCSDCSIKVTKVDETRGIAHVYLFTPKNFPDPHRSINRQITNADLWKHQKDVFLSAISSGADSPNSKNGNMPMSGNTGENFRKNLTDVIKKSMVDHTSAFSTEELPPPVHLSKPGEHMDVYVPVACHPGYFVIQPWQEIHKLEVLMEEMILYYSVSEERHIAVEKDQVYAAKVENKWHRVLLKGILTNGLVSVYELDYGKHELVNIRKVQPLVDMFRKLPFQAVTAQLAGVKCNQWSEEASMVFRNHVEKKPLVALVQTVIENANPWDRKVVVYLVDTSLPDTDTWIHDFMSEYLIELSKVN
Sequence of UniProt Q15654 (Q15654 whole entry, looked up): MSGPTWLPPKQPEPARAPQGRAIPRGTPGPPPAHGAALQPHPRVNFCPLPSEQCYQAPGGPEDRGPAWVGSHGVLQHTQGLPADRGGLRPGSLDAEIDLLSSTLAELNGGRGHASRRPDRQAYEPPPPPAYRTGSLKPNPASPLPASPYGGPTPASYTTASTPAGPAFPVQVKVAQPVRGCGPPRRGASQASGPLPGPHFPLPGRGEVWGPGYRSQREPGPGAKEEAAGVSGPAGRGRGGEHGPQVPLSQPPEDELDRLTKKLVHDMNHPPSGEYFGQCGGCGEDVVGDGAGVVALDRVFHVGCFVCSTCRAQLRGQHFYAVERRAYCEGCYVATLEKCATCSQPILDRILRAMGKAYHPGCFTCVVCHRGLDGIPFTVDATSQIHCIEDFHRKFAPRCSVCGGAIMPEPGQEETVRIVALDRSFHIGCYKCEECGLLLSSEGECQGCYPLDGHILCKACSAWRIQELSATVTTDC
Sequence of UniProt Q8TE77 (Q8TE77 whole entry, looked up): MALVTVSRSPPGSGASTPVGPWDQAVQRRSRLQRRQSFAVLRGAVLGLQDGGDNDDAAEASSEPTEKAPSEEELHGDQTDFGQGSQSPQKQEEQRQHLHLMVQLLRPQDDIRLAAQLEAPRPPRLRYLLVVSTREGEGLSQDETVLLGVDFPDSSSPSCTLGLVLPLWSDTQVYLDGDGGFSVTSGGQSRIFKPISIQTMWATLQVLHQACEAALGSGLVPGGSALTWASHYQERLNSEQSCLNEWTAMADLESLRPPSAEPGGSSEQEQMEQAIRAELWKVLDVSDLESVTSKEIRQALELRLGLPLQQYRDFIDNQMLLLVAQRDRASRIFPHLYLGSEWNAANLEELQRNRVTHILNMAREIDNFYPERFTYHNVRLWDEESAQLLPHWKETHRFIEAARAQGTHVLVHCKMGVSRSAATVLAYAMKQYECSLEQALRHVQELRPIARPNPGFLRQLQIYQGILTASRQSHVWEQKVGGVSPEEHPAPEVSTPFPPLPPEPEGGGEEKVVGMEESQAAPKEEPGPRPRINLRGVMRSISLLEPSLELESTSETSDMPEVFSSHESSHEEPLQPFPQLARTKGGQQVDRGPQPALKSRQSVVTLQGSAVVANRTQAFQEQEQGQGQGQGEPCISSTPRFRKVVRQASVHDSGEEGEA
Sequence of UniProt Q969E4 (Q969E4 whole entry): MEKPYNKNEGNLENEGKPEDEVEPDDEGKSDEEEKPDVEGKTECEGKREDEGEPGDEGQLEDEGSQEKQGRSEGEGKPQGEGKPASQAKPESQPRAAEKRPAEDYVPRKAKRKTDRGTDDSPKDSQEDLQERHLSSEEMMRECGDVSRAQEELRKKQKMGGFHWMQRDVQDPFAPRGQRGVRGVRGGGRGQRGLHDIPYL
Sequence of UniProt Q86TJ2 (Q86TJ2 whole entry, looked up): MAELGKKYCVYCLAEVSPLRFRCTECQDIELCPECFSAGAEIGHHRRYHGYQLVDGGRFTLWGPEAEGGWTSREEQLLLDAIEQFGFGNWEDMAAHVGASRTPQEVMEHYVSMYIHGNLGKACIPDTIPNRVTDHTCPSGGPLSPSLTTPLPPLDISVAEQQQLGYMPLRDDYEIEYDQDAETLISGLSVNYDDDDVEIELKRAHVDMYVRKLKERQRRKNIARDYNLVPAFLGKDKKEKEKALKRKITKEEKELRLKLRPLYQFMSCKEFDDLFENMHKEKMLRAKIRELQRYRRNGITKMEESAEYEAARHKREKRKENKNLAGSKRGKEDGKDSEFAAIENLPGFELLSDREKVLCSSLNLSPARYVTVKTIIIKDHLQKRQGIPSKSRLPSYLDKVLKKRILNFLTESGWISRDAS
Sequence of UniProt P53597 (P53597 whole entry, looked up): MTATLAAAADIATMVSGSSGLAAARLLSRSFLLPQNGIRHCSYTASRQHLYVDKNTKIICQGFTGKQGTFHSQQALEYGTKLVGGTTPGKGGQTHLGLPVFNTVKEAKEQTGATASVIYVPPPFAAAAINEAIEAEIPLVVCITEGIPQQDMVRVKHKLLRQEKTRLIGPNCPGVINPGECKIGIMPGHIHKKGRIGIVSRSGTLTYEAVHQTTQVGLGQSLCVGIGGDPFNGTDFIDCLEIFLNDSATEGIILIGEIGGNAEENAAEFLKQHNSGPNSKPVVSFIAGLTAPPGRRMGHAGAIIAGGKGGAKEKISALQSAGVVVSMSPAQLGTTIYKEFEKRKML

Target	probe-labelled cysteine peptide fold change
TIAL1_Q01085_205+209_NCTVYCGGIASGLTDQLMR (UniProt Q01085)	0.161
SSH3_Q8TE77_634_TQAFQEQEQGQGQGQGEPCISSTPR (UniProt Q8TE77)	-0.0571
TOP2B_Q02880-2_7_SGGCGAGAGVGGGNGALTWVNNAAK (UniProt Q02880)	-0.0783
TET3_O43151_1381_GKPWSPCK (UniProt O43151)	-0.294
TMEM94_Q12767_381_CIWGHFLR (UniProt Q12767)	-0.00858
SUPT16H_Q9Y5B9_574_INFYCPGSALGR (UniProt Q9Y5B9)	0.121
TBCD_Q9BTW9_457_GACSVGTNVR (UniProt Q9BTW9)	0.145
TCEAL3_Q969E4_44_TECEGKREDEGEPGDEGQLEDEGSQEK (UniProt Q969E4)	-0.32
THBS1_P07996_754_IPDDRDNCPFHYNPAQYDYDRDDVGDR (UniProt P07996)	0.813
THOC2_Q8NI27_743_DALLDHDLALPLCLLMAQQR (UniProt Q8NI27)	0.0629
SUCLG1_P53597_172_LIGPNCPGVINPGECK (UniProt P53597)	-0.0627
TDRD7_Q8NHU6_284_EDLNQGILQQFEHWPHICTVEK (UniProt Q8NHU6)	0.0148
TADA2B_Q86TJ2_32+35_CTECQDIELCPECFSAGAEIGHHR (UniProt Q86TJ2)	0.502
TLE1_Q04724_47_IKEEFQFLQAQYHSLKLECEK<|>TLE2_Q04725_46_IKEEFQFLQAQYHSLKLECEK (UniProt Q04725+Q04724)	-0.573
TGFBRAP1_Q8WUH2_32_VNIECVECCGR (UniProt Q8WUH2)	-0.0319

same assay, conditions: 50 µM; THP-1; incubation time: 4 h

Target	probe-labelled cysteine peptide fold change
TAF2_Q6P1X5_357_CLAQSLAQQFFGCFISR (UniProt Q6P1X5)	-0.862
TRIP6_Q15654_362+365+368_AYHPGCFTCVVCHR (UniProt Q15654)	0.0784
TARSL2_A2RTX5_546_FQQDDAHIFCTVEQIEEEIK (UniProt A2RTX5)	0.235
STK11IP_Q8N1F8_918_NCVSATEEEVTPQHR (UniProt Q8N1F8)	0.108
ST13_P50502_209_LLGHWEEAAHDLALACKLDYDEDASAMLK (UniProt P50502)	-0.574
TES_Q9UGI8_22_MGLGHEQGFGAPCLK (UniProt Q9UGI8)	-0.176
TANC1_Q9C0D5_800_MDALSCFLIK (UniProt Q9C0D5)	0.0229
